Our source for the Potency values is PubChem BioAssay (NCATS).

The target in experiment [1] is Glutathione peroxidase 1 (Homo sapiens) (UniProt P07203). Put plainly: Primary qHTS Assay for Inhibitors of Recombinant Selenoprotein Glutathione Peroxidase 1 (GPX1) (AID 1845191). Note: nearly all actives have a fitted effect of over 65% in size. The procedure, abridged:
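GR-coupled readout: NADPH consumption tracked by fluorescence, ex 340/em 450 nm, at t=0 and after 15 min at RT. Final mix 10 nM GPX1, 1 mM GSH, 0.5 mM CHP, 0.5 mM NADPH, 100 nM GR, 0.01% BSA, following 30 min enzyme–compound preincubation.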
(In qHTS, concentration-response curves come from the screen itself.)

In experiment [2] the target is Phospholipid hydroperoxide glutathione peroxidase GPX4 (Homo sapiens) (UniProt P36969). Description: Primary qHTS Assay for Inhibitors of Recombinant Selenoprotein Glutathione Peroxidase 4 (GPX4) (AID 1845192). Note: nearly all actives have a fitted effect of over 65% in size. An outline of the steps:
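Steps: GPX4 plus compound, 30 min RT; add GR/GSH/NADPH master mix; start with cumene hydroperoxide; read 340/450 nm fluorescence at 0 and 15 min. Finals were 200 nM GPX4, 1 mM GSH, 0.5 mM CHP, 0.5 mM NADPH, 100 nM GR.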

Experiment [3] concerns the target Luciferin 4-monooxygenase (Photinus pyralis) (UniProt P08659). Description: Primary firefly luciferase (FLuc) qHTS assay for identification of artifact compounds. (AID 1845220). Note: nearly all actives have a fitted effect of over 60% in size. An outline of the steps: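 D-luciferin and ATP (10 uM each, final) in Tris acetate buffer pH 7.6 were incubated with compounds for 15 min at room temperature. The reaction was started with 10 nM Photinus pyralis luciferase and luminescence read after 5 min. Percent inhibition was fitted to a 4-parameter Hill equation.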

Experiment [4] in a line: Primary fluorescence-based thiol-reactive (MSTI) qHTS assay for identification of artifact compounds. (AID 1845221). Note: nearly all actives have a fitted effect of over 65% in size. The procedure, abridged: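 Compounds were incubated 1 h at room temperature in the dark with the MSTI probe (4 uM) in PBS pH 7.4, 2% DMSO. Signals were normalized between Acetyl-MSTI and MSTI.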

Where “and” joins values, the source holds several entries; their conditions need not be identical. Equal values may be shown once. Records with an inconclusive call do not appear. A structure can be active in one record and inactive in another. Calls of active or inactive are those of the source. Calls come from the whole dose curve; as a rule, active = well fitted curve in the direction sought with a large enough effect; inconclusive = small, poorly fitted or top-dose-only effect, or another doubt; inactive = no such curve, though single readings can be large; an effect the other way counts as inactive or inconclusive.
Potency is the fitted concentration of half-maximal effect.

Chain of Glutathione peroxidase 1 (Homo sapiens) (P07203 whole entry, looked up): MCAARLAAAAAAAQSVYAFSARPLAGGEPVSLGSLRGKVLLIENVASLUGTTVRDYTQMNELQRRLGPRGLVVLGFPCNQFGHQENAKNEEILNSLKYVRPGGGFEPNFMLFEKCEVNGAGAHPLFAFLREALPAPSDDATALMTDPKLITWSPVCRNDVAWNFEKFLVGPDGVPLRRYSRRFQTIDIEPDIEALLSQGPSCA
Chain of Phospholipid hydroperoxide glutathione peroxidase GPX4 (Homo sapiens) (P36969 whole entry, looked up): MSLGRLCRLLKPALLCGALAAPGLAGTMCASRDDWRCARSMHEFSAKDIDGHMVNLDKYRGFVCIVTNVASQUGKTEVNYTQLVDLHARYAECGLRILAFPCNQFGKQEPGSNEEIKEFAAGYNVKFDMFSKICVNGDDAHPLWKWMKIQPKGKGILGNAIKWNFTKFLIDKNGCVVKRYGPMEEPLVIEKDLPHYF

Consider `O=Nc1c(-c2c(O)[nH]c3cc(Br)ccc23)[nH]c2ccccc12`, for which the Potency result in experiment [1] and in experiment [2] was “inactive” in each case.

With `O=C(O)c1cc(=O)c2c(OCC(O)COc3cccc4oc(C(=O)O)cc(=O)c34)cccc2o1`, the Potency entry in experiment [1] and in experiment [2] was “inactive” throughout.

With `CN(C)CCc1c[nH]c2ccc(Cn3cncn3)cc12`, the Potency entry in experiment [1] and in experiment [2] was “inactive” each time.

Consider `COCCCN1CCC(NC(=O)c2cc(Cl)c(N)c3c2OCC3)CC1`, for which the Potency entry in experiment [1] and in experiment [2] was “inactive” in each case.

Consider `O=c1ccc2ccc(O)c(O)c2o1`, for which the Potency result in experiment [1] and in experiment [2] was “inactive” each time.

Regarding `Nc1cc(C(Cl)=C(Cl)Cl)c(S(N)(=O)=O)cc1S(N)(=O)=O`, the Potency entry in experiment [1] and in experiment [2] was “inactive” throughout.

For the compound `Cc1cc(=O)oc2cc(O)ccc12`, the Potency in experiment [1] was 18 µM (active) and 4.09 µM (active); in experiment [2], 12.8 µM (active) and 1.61 µM (active).

Turning to `CCC[C@@H]1C[C@@H](C(=O)N[C@@H]([C@H]2O[C@H](SC)[C@H](O)[C@@H](O)[C@H]2O)[C@@H](C)O)N(C)C1`, the Potency result in experiment [1] and in experiment [2] was “inactive” each time.

Regarding `O=C(NC(Cc1cc(=O)[nH]c2ccccc12)C(=O)O)c1ccc(Cl)cc1` (stereo not given), the Potency entry in experiment [1] and in experiment [2] was “inactive” in each case.

Take `CC1(C)NC(=O)N(c2ccc([N+](=O)[O-])c(C(F)(F)F)c2)C1=O`: the Potency result in experiment [1] and in experiment [2] was “inactive” throughout.

As to `Oc1ccc2ccccc2c1SSc1c(O)ccc2ccccc12`, the Potency entry in experiment [1] and in experiment [2] was “inactive” in each case.

With `CCCCC(CC)COC(=O)C(C#N)=C(c1ccccc1)c1ccccc1` (stereo not given), the Potency entry in experiment [1] and in experiment [2] was “inactive” each time.

On to `COC(=O)C1=C(C)NC(C)=C(C(=O)OC(C)C)C1c1cccc2nonc12` (stereo not given), for which the Potency result in experiment [1] and in experiment [2] was “inactive” throughout.

With `CC1Cc2ccccc2N1NC(=O)c1ccc(Cl)c(S(N)(=O)=O)c1` (stereo not given), the Potency result in experiment [1] and in experiment [2] was “inactive” throughout.

For the compound `Cc1cc2cc3c(C)cc(=O)oc3c(C)c2o1`, the Potency result in experiment [1] and in experiment [2] was “inactive” each time.

`CNC[C@H](O)c1ccc(O)c(O)c1`: the Potency result in experiment [1] and in experiment [2] was “inactive” throughout.

Regarding `NCCCCNCCCN`, the Potency entry in experiment [1] and in experiment [2] was “inactive” each time.

Take `CCN(CC)CCOc1ccc(Nc2ncc3cc(-c4c(Cl)cccc4Cl)c(=O)n(C)c3n2)cc1`: the Potency result in experiment [1] and in experiment [2] was “inactive” throughout.

For the compound `Cn1c(NCCN(CCO)CCCc2ccc([N+](=O)[O-])cc2)cc(=O)n(C)c1=O`, the Potency entry in experiment [1] and in experiment [2] was “inactive” each time.

On to `COc1ccccc1N1CCN(CCN(C(=O)C2CCCCC2)c2ccccn2)CC1`, for which the Potency result in experiment [1], in experiment [2], in experiment [3] and in experiment [4] was “inactive” throughout.

Regarding `COc1ccc(C2(C#N)CCC(C(=O)O)CC2)cc1OC1CCCC1` (stereo not given), the Potency result in experiment [1], in experiment [2], in experiment [3] and in experiment [4] was “inactive” throughout.

For `Cc1cccc(-c2[nH]ncc2-c2ccc3ncccc3n2)n1`, the Potency entry in experiment [1] and in experiment [2] was “inactive” each time.

For `Cc1ccc(Nc2nccc(N(C)c3ccc4c(C)n(C)nc4c3)n2)cc1S(N)(=O)=O`, the Potency entry in experiment [1], in experiment [2], in experiment [3] and in experiment [4] was “inactive” in each case.

With `CC(=O)O[C@H]1C(=O)[C@@]2(C)C([C@H](OC(=O)c3ccccc3)[C@]3(O)C[C@H](OC(=O)[C@H](O)[C@@H](NC(=O)c4ccccc4)c4ccccc4)C(C)=C1C3(C)C)[C@]1(OC(C)=O)CO[C@@H]1C[C@@H]2O` (stereo not given in full), the Potency result in experiment [1], in experiment [2], in experiment [3] and in experiment [4] was “inactive” each time.

`N[C@@H](Cc1cc(I)c(Oc2cc(I)c(O)c(I)c2)c(I)c1)C(=O)O`: the Potency entry in experiment [1], in experiment [2] and in experiment [3] was “inactive” throughout. In experiment [4], the Potency was 0.736 µM (active).

For the compound `O=C1c2ccccc2-c2n[nH]c3cccc1c23`, the Potency entry in experiment [1] and in experiment [2] was “inactive” in each case.

`CCCS(=O)c1ccc2nc(NC(=O)OC)[nH]c2c1` (stereo not given): the Potency result in experiment [1], in experiment [2], in experiment [3] and in experiment [4] was “inactive” in each case.

Turning to `CC1(C)C(=O)N(CCN2CCC(C(=O)c3ccc(F)cc3)CC2)c2ccccc21`, the Potency result in experiment [1] and in experiment [2] was “inactive” each time.

On to `O=C(OC1C[C@H]2CC[C@@H](C1)[N+]21CCCC1)C(O)(c1ccccc1)c1ccccc1` (stereo not given in full), for which the Potency entry in experiment [1], in experiment [2], in experiment [3] and in experiment [4] was “inactive” each time.

In the case of `CC(=O)NC[C@H]1CN(c2ccc(N3CCOCC3)c(F)c2)C(=O)O1`, the Potency result in experiment [1], in experiment [2], in experiment [3] and in experiment [4] was “inactive” each time.

In the case of `CCC1=C(C)CN(C(=O)NCCc2ccc(S(=O)(=O)NC(=O)NC3CCC(C)CC3)cc2)C1=O` (stereo not given), the Potency entry in experiment [1], in experiment [2], in experiment [3] and in experiment [4] was “inactive” throughout.

In the case of `COc1cc(C(C)=O)ccc1OCCCN1CCC(c2noc3cc(F)ccc23)CC1`, the Potency result in experiment [1] and in experiment [2] was “inactive” in each case.

As for `C=C(c1ccc(C(=O)O)cc1)c1cc2c(cc1C)C(C)(C)CCC2(C)C`, the Potency result in experiment [1] and in experiment [3] was “inactive” throughout. The Potency in experiment [2] is 6.31 µM (active) and inactive and 8.06 µM (active).

Consider `c1cnc2cc3c(cc2n1)C1CNCC3C1`, for which the Potency entry in experiment [1], in experiment [2] and in experiment [3] was “inactive” throughout.

Take `O=C(NOCC1CC1)c1ccc(F)c(F)c1Nc1ccc(I)cc1Cl`: the Potency result in experiment [1], in experiment [2], in experiment [3] and in experiment [4] was “inactive” each time.

As for `CN(C)CCCC1(c2ccc(F)cc2)OCc2cc(C#N)ccc21` (stereo not given), the Potency result in experiment [1], in experiment [2], in experiment [3] and in experiment [4] was “inactive” in each case.

For `Cc1ccc(NC(=O)c2ccc(CN3CCN(C)CC3)cc2)cc1Nc1nccc(-c2cccnc2)n1`, the Potency entry in experiment [1], in experiment [2] and in experiment [4] was “inactive” in each case. Further, the Potency in experiment [3] was 19 µM (active).

`O=c1oc2cc(O)ccc2s1`: the Potency result in experiment [1] and in experiment [2] was “inactive” throughout.

Regarding `CCC(C)(Oc1ccc(C2(c3ccc(OC(C)(CC)C(=O)O)cc3)CCCCC2)cc1)C(=O)O` (stereo not given), the Potency entry in experiment [1], in experiment [2], in experiment [3] and in experiment [4] was “inactive” each time.

With `Clc1ccc(C(Cn2ccnc2)OCc2c(Cl)cccc2Cl)c(Cl)c1` (stereo not given), the Potency entry in experiment [1], in experiment [2], in experiment [3] and in experiment [4] was “inactive” each time.

With `CC(=O)Nc1ccc(O)cc1`, the Potency entry in experiment [2] was “inactive”.

For `O=C1CCc2ccc(OCCCCN3CCN(c4cccc(Cl)c4Cl)CC3)cc2N1`, the Potency result in experiment [1] and in experiment [2] was “inactive” in each case.

For the compound `OC(CN1CCN(c2cccc(Cl)c2)CC1)C(c1ccccc1)c1ccccc1` (stereo not given), the Potency entry in experiment [1], in experiment [2], in experiment [3] and in experiment [4] was “inactive” in each case.

Regarding `COc1c(O)cc2c(c1O)[C@@H]1O[C@H](CO)[C@@H](O)[C@H](O)[C@H]1OC2=O`, the Potency entry in experiment [1], in experiment [2] and in experiment [3] was “inactive” in each case. The Potency in experiment [4] was 11.7 µM (active).

For the compound `Cc1nc(-c2ccc(OCC(C)C)c(C#N)c2)sc1C(=O)O`, the Potency entry in experiment [2] was “inactive”.

For the compound `O=c1c(O)c(-c2ccc(O)cc2O)oc2cc(O)cc(O)c12`, the Potency result in experiment [1] was “inactive”. In experiment [2], the Potency result is “inactive and 10.1 µM (active)”.

In the case of `CN(C)C(=O)[C@H](O)[C@H](Cc1ccccc1)NC(=O)c1cc2cc(Cl)ccc2[nH]1`, the Potency entry in experiment [1], in experiment [2], in experiment [3] and in experiment [4] was “inactive” each time.

As to `CN(c1nccc(=O)[nH]1)C1CCN(c2nc3ccccc3n2Cc2ccc(F)cc2)CC1`, the Potency result in experiment [1], in experiment [2], in experiment [3] and in experiment [4] was “inactive” in each case.

Consider `Cc1cc2c(s1)Nc1ccccc1N=C2N1CCN(C)CC1`, for which the Potency in experiment [1] was 16.1 µM (active). In addition, the Potency entry in experiment [2] and in experiment [3] was “inactive” each time.

Turning to `O=c1cc(N2CCOCC2)oc2c(-c3ccccc3)cccc12`, in experiment [2], the Potency entry was “inactive”.

As for `Cc1cc(Cl)ccc1OCCCC(=O)NO`, the Potency entry in experiment [1] and in experiment [2] was “inactive” each time.

Turning to `COc1cc2c(N3CCN(C(=O)Nc4ccc(OC(C)C)cc4)CC3)ncnc2cc1OCCCN1CCCCC1`, the Potency entry in experiment [1], in experiment [2], in experiment [3] and in experiment [4] was “inactive” each time.

With `CC(C)c1nc(CN(C)C(=O)N[C@H](C(=O)N[C@@H](Cc2ccccc2)C[C@H](O)[C@H](Cc2ccccc2)NC(=O)OCc2cncs2)C(C)C)cs1`, the Potency entry in experiment [1], in experiment [2], in experiment [3] and in experiment [4] was “inactive” each time.

As to `COc1cc(Nc2c(C#N)cnc3cc(OCCCN4CCN(C)CC4)c(OC)cc23)c(Cl)cc1Cl`, the Potency entry in experiment [1], in experiment [2], in experiment [3] and in experiment [4] was “inactive” each time.
